Compounds with a hit are over-represented: about 7.9% of the library has one in this group of screens.
HCV inh: blocks hepatitis C virus; 340,000 tested, 3.4% active; Huh7.5.1 HCVcc-Cre infection, luciferase reporter, 44 h; Potency, µM (doses to about 41.8 µM), for the others: top-dose activity change, negative = inhibition, usual class: inhibitors; active means well fitted inhibition curve with a large enough effect; inconclusive means small, poorly fitted or top-dose-only effect, or another doubt; inactive means no such curve, though single readings can be large or run the other way; further: potency means the concentration at half of the fitted maximal effect
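Reporter virus HCVcc-Cre (~0.5 moi) infects cells exposed to compound; seeding density 1,000 cells/well with 4 h settling beforehand. Luminescence, 15 sec read, taken 44 h post-infection following a 15 min RT substrate incubation.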
HCMV inh: inhibitors of human cytomegalovirus | HFF cells, HCMV-luciferase reporter, 72 h; stronger effect = lower value | activity change, negative = inhibition, % at 57.5 µM | 410,000 tested, 4.5% active | AID 1259415; in the data active means activity change below about -60%; inconclusive means no clear call, values can overlap the other calls; inactive means above about -39%
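Compounds were evaluated in HFFs infected with an HCMV luciferase reporter virus (MOI 1 PFU/cell). Luciferase in lysates collected 72 h post infection served as the replication measure.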
FMDV inh: foot and mouth disease virus antiviral activity. 410,000 tested, 1.2% active. Potency, µM (highest dose often 57.9 µM), without a hit: at the top dose activity change, negative = inhibition, hits mostly inhibitors. FMDV antiviral cell-based qHTS; calls by dose curve; tested in HEK293T cells; further: read-out not given here; potency means the concentration at half of the fitted maximal effect; nearly all actives have a fitted effect of over 45% in size
Marburg entry inh: Marburg virus entry inhibition; Marburg virus pseudotyped entry inhibition, cell reporter; Potency, µM (series often up to 37.8 µM), inactives show at the top dose activity change, negative = inhibition, most hits filed as inhibitors; 300,000 tested, 1.8% active; AID 540276; calls by dose curve; tested in HEK293 cells; further: potency means the concentration at half of the fitted maximal effect
Lassa entry inh: blocks Lassa virus binding to or entry into cells; Lassa virus pseudotype entry inhibition, cell reporter; 300,000 tested, 1.2% active; AID 540256; Potency, µM (top dose mostly 37.9 µM), inactives show top-dose activity change, negative = inhibition, usual class: inhibitors; calls by dose curve; tested in HEK293 cells; further: potency means the concentration at half of the fitted maximal effect; nearly all actives have a fitted effect of over 50% in size
* marks the source's active call; other numbers are inactive results; ? = inconclusive; . = no result shown; [ ] = dose if it differs, or a comment. On the % scale 0 is the no-effect control and ±100 the full control effect.

SMILES	HCV inh	HCMV inh	FMDV inh	Marburg entry inh	Lassa entry inh
O=C(NCc1ccc(Cl)cc1)c1cnc(N2CCCCC2)c2ccccc12	.	0	-20%	.	19%[46.1 µM]
CCn1c(CCl)nc2cc(S(=O)(=O)N3CCOCC3)ccc21	?	20	28µM*	-14%	?
O=C1C=C(N2CCN(C(=O)c3ccccc3)CC2)C2(CCCCC2)O1	0%	-77*	-17%	7%	2%
O=C(c1cccc(Cn2cccn2)c1)N1CCC(n2c(C3CCCO3)nc3cc(C(F)(F)F)ccc32)CC1 (stereo not drawn)	.	.	-7%	.	.
CCN(CC)CCCNC(=O)c1cc(-c2ccccc2)c(N2CCCCC2)s1	6.3µM*	-18	?	?	16µM*
COc1ccc2c(c1)c(=O)c(S(=O)(=O)c1ccc(F)cc1)cn2Cc1ccccc1Cl	.	3	-15%	20%[46.1 µM]	5%[46.1 µM]
CC(C)(C)c1cc(Cl)c(O)c(NC(=S)NC(=O)c2cccnc2)c1	?	-95*	-9%	?	-20%
COc1ccc(CCNc2nnc(Sc3nnnn3-c3ccccc3)s2)cc1OC	14µM*	-98*	28µM*	?	-21%
COc1ccc(C(=O)Nc2ccc(-c3ccc(C)o3)cc2)cc1S(=O)(=O)N1CCOCC1	2.5µM*	-96*	10µM*	13µM*	7.9µM*
CCC(Cn1nnc2ccccc2c1=O)NC(=O)Nc1ccccc1OC (stereo not drawn)	.	15	-24%	?	15%[46.1 µM]
Cc1cccc(CC(=O)NCc2nc3cccnc3n2Cc2ccc(F)cc2)c1	.	-63*	-13%	.	-10%[46.1 µM]
COc1ccc(NC(=O)c2cc(S(=O)(=O)N3CCCC(C)C3)cn2C)c(OC)c1 (stereo not drawn)	.	5	-7%	.	?
Cc1nn2c(=O)cc(COC(=O)c3ccc(NC(=O)COc4ccc(Cl)cc4)cc3)nc2s1	.	-84*	16µM*	.	?
COc1cccc(C(=O)C2CCCN(Cc3cn(C)nc3-c3ccccc3)C2)c1 (stereo not drawn)	-14%	-14	-15%	-28%[46.1 µM]	-19%
CCCSc1nc(-c2ccccc2)[nH]c1S(=O)(=O)c1ccc(C)cc1	.	-17	30%	?	-21%[46.1 µM]
CS(=O)(=O)N(C(=O)NC(=O)NC12CC3CC(CC(C3)C1)C2)C1CCCCC1	6%	-64*	-8%	7%[46.1 µM]	9%
Cc1cc(-n2c(SCC(=O)Nc3ccc(Br)cc3)nc3n[nH]c(C)c3c2=N)ccc1Cl	-16%	-75*	-23%	.	.
COC(=O)N1CCN(C(=O)Cc2ccc(Cl)c(Cl)c2)C(CN2CCCC2)C1 (stereo not drawn)	.	.	6%	11µM*	?
Oc1cc(-c2ccncc2)cc2cccnc12	.	-97*	-5%	.	.
Cc1c(C(=O)NC(=S)Nc2ccccc2N2CCCC2)cccc1[N+](=O)[O-]	3.5µM*	-29	?	-32%	0%
CC(/C=N/n1c(C2CCCCC2)n[nH]c1=S)=C\c1ccccc1	-3%	-23	-20%	?	18µM*
CC(C)CCn1nnnc1CN1CCN(c2ccc(F)cc2)CC1	5%	-102*	-10%	-15%[46.1 µM]	0%
O=C(CSCc1ccc(Cl)cc1)Nc1ccc(-c2nnc(-c3ccccc3)o2)cc1	7.1µM*	40	-19%	-3%	18%
O=C(Nc1nc(-c2ccc(S(=O)(=O)N3CCCCCC3)cc2)cs1)c1ccccc1	?	-73*	11µM*	-25%	?
COc1ccc(NS(=O)(=O)c2ccc(N3CCOCC3)c(NC(=O)c3ccc(F)cc3)c2)cc1	?	-33	72%	3.5µM*	?
SMILES	HCV inh	HCMV inh	FMDV inh	Marburg entry inh	Lassa entry inh
CCc1nn(CC(=O)NCCc2ccc(SC)cc2)c(=O)c2cc3sccc3n12	.	-8	12%	-17%[46.1 µM]	.
CN(Cc1ccccc1)c1nc(N)nc(Cl)c1C=O	4µM*	-29	?	?	-2%
CCOC(=O)c1ccc(N2C(=O)c3n[nH]c(-c4cccs4)c3C2c2ccc(C)cc2)cc1 (stereo not drawn)	.	3	-20%	-3%[46.1 µM]	0%[46.1 µM]
COC(=O)N1CCCc2cc(S(=O)(=O)N3CCN(c4ccccc4)CC3)ccc21	.	-14	-29%	-8%[46.1 µM]	?
CC(C)C(=O)N1c2nc(-c3ccco3)nn2C2(CCCCC2)[C@@H]2CCCC[C@@H]21	.	7	-8%	-12%[46.1 µM]	?
CCN(CC(=O)NCc1ccc(F)cc1)C(=O)COc1ccc2ccccc2c1	-14%	28	-10%	?	2%
CCn1cc(C(=O)OCC(=O)Nc2ccc(C)c(Cl)c2)c(=O)c2ccc(C)nc21	.	9	3%	-1%[46.1 µM]	14%[46.1 µM]
